The source of these data is the antibiotic and cytotoxicity screens of Wong et al. (2023).

Hit rate of the full screen: of about 39,000 compounds, about 1,500 (3.8%) were called active. This excerpt belongs to a sample that is enriched for actives.

The test deals with HSkMC (human skeletal muscle cells). As to the kind of experiment: cytotoxicity call (relative viability < 0.9). Particulars: 10 µM.
As to `CO[C@@H]1CN(C)C(=O)c2cc(NC(=O)C3CC3)ccc2OC[C@H](C)N(C(=O)C2CCOCC2)C[C@H]1C`, the cytotoxicity call is “inactive”.

Consider `COc1ccc(S(=O)(=O)N[C@H]2C=C[C@H](CC(=O)N3CCC(Cc4ccccc4)CC3)O[C@@H]2CO)cc1`, for which the cytotoxicity call was “inactive”.

In the case of `C[C@@H]1CCCCO[C@H](CN(C)Cc2ccc(Cl)c(Cl)c2)[C@@H](C)CN([C@H](C)CO)C(=O)c2cc(NS(=O)(=O)c3ccccc3)ccc2O1`, the cytotoxicity call is “inactive”.

Take `CO[C@@H]1CN(C)C(=O)c2ccc(NC(=O)Nc3ccccc3)cc2OC[C@@H](C)N(C(=O)CN(C)C)C[C@H]1C`: the cytotoxicity call is “inactive”.

Consider `C[C@@H]1CN([C@H](C)CO)C(=O)c2cc(NC(=O)CCCN(C)C)ccc2O[C@H]1CN(C)Cc1ccncc1`, for which the cytotoxicity call was “inactive”.

For `COCC(=O)N(C)C[C@H]1Oc2cc(C#Cc3cccnc3)ccc2S(=O)(=O)N([C@H](C)CO)C[C@H]1C`, the cytotoxicity call is “inactive”.

As for `CC(C)c1ccccc1Cc1cc(C(=O)Nc2ccc(S(=O)(=O)c3ccccc3C(C)(C)C)cc2)c(O)c(O)c1O`, the cytotoxicity call is “active”.

Turning to `c1cncc(-c2nc3ccc4ccccc4c3c3c2CCCC3)c1`, the cytotoxicity call is “inactive”.

Turning to `Cc1noc(C)c1NC(=O)Nc1ccc2c(c1)C(=O)N([C@@H](C)CO)C[C@H](C)[C@H](CN(C)S(=O)(=O)c1ccc(F)cc1)OCCCC[C@@H](C)O2`, the cytotoxicity call is “inactive”.

For `COC(=O)C1=C(C)NC(C)=C(C(=O)OCCN(C)Cc2ccccc2)C1c1cccc([N+](=O)[O-])c1.Cl` (stereo not drawn), the cytotoxicity call is “inactive”.

On to `C[C@@H]1CN([C@@H](C)CO)S(=O)(=O)c2ccc(C#C[C@@H](C)O)cc2O[C@H]1CN(C)C(=O)C1CCCCC1`, for which the cytotoxicity call is “inactive”.

On to `C[C@H](CO)N1C[C@H](C)[C@H](CN(C)C(=O)Nc2ccccc2)Oc2ccc(NC(=O)Nc3ccc(C(F)(F)F)cc3)cc2CC1=O`, for which the cytotoxicity call was “inactive”.

`COc1ccc(NC(=O)Nc2ccc3c(c2)CC(=O)N([C@H](C)CO)C[C@H](C)[C@H](CN(C)Cc2ccc(C(F)(F)F)cc2)O3)cc1`: the cytotoxicity call was “inactive”.

For `C[C@H](CO)N1C[C@H](C)[C@H](CN(C)C(=O)Nc2ccnc(N3CCOCC3)c2)OCc2cn(nn2)CCCC1=O`, the cytotoxicity call is “inactive”.

As to `C[C@@H]1CN([C@@H](C)CO)C(=O)Cc2cc(NS(=O)(=O)c3cccs3)ccc2O[C@@H]1CN(C)Cc1ccc(Cl)c(Cl)c1`, the cytotoxicity call was “inactive”.

Turning to `C[C@@H]1CCCCO[C@H](CN(C)S(=O)(=O)c2cccs2)[C@H](C)CN([C@@H](C)CO)C(=O)c2cc(NC(=O)c3ccccc3)ccc2O1`, the cytotoxicity call was “inactive”.

Consider `CN(C)Cc1cn(CC[C@@H]2CC[C@H](NC(=O)Cc3cccnc3)[C@H](CO)O2)nn1`, for which the cytotoxicity call was “inactive”.

With `C[C@@H]1CN([C@H](C)CO)C(=O)c2cc(NC(=O)Nc3ccc4c(c3)OCO4)ccc2O[C@@H]1CN(C)Cc1ccc(C(=O)Nc2ccccc2N)cc1`, the cytotoxicity call is “inactive”.

With `Cc1cn(CCC#N)c2ccccc12`, the cytotoxicity call was “inactive”.

`CCCCCCCCCCCCCCCC[N+](C)(C)CCN(Cc1ccc(OC)cc1)c1ncccn1`: the cytotoxicity call was “active”.

For the compound `C[C@H](CO)N1C[C@H](C)[C@H](CN(C)C(=O)Nc2cccc3ccccc23)Oc2ccc(NC(=O)Cc3cn(C)c4ccccc34)cc2C1=O`, the cytotoxicity call is “inactive”.

As to `C=CCOC(=O)[C@@H]1[C@H]2C(=O)O[C@H](c3ccccc3)[C@H](c3ccccc3)N2[C@H](c2ccc(OCCOC(=O)[C@H]3C[C@H]4C(=O)N5CCC[C@H]5C(=O)N4[C@H]3c3ccc(O)cc3)cc2)[C@@]12C(=O)Nc1ccc(I)cc12`, the cytotoxicity call was “inactive”.

Take `Cn1c(C(=O)N[C@H](CO)Cc2c[nH]c3ccccc23)cc(=O)n(C)c1=O`: the cytotoxicity call is “inactive”.

Turning to `C[C@@H]1CN([C@H](C)CO)C(=O)c2cc(NC(=O)C3CCCCC3)ccc2O[C@@H](C)CCCCO[C@H]1CN(C)Cc1ccccc1`, the cytotoxicity call is “inactive”.

Take `CNC(=O)CN1CCO[C@H]2CN(C(=O)c3cnccn3)C[C@@H]21`: the cytotoxicity call is “inactive”.

Consider `C[C@@H]1CN([C@@H](C)CO)C(=O)c2cc(NC(=O)Nc3cccc4ccccc34)ccc2O[C@@H](C)CCCCO[C@@H]1CN(C)Cc1ccc(C(=O)O)cc1`, for which the cytotoxicity call is “inactive”.

Take `C[C@@H]1CN([C@@H](C)CO)C(=O)c2cccc(NS(C)(=O)=O)c2O[C@@H]1CN(C)S(=O)(=O)c1cccs1`: the cytotoxicity call was “inactive”.

In the case of `C[C@@H]1CCCCO[C@H](CN(C)Cc2ccncc2)[C@H](C)CN([C@@H](C)CO)C(=O)c2cc(NC(=O)c3ccccc3)ccc2O1`, the cytotoxicity call is “active”.

For `C[C@@H]1CCCCO[C@@H](CN(C)C(=O)NC2CCCCC2)[C@H](C)CN([C@@H](C)CO)C(=O)c2cc(NC(=O)CCC(F)(F)F)ccc2O1`, the cytotoxicity call was “inactive”.

In the case of `C[C@H]1CN([C@@H](C)CO)C(=O)CCCn2nncc2CO[C@H]1CN(C)S(=O)(=O)c1ccc(Cl)cc1`, the cytotoxicity call is “inactive”.

As to `C[C@H]1CN([C@@H](C)CO)C(=O)c2cccc(NC(=O)Nc3ccc(C(F)(F)F)cc3)c2O[C@@H]1CN(C)Cc1ccc(C(F)(F)F)cc1`, the cytotoxicity call was “inactive”.

Consider `C[C@H]1CN([C@@H](C)CO)C(=O)Cc2cc(NC(=O)Nc3ccc(F)cc3)ccc2O[C@H]1CN(C)Cc1ccc(-c2ccccc2)cc1`, for which the cytotoxicity call was “active”.

Regarding `C[C@H](CO)N1C[C@H](C)[C@@H](CN(C)Cc2ccc(-c3ccccc3)cc2)Oc2c(NC(=O)CCCCCC(=O)Nc3ccccc3N)cccc2C1=O`, the cytotoxicity call is “inactive”.

For `C[C@@H]1CN([C@@H](C)CO)C(=O)c2cc(NS(=O)(=O)c3ccccc3)ccc2O[C@H]1CN(C)Cc1ccc(Oc2ccccc2)cc1`, the cytotoxicity call is “inactive”.

Regarding `C[C@H]1CN([C@@H](C)CO)C(=O)Cc2cc(NC(=O)Nc3ccc(C(F)(F)F)cc3)ccc2O[C@@H]1CN(C)Cc1ccc2c(c1)OCO2`, the cytotoxicity call is “inactive”.

For the compound `O=C1O[C@@H](c2ccccc2)[C@@H](c2ccccc2)N2[C@@H](c3ccc(OCCO)cc3)[C@]3(C(=O)Nc4ccc(C#CC5(O)CCCCCC5)cc43)[C@@H](C(=O)Nc3nc4ccccc4s3)[C@H]12`, the cytotoxicity call is “inactive”.

As for `COc1ccc(NC(=O)N(C)C[C@H]2OCCCC[C@H](C)Oc3ccc(NC(=O)c4ccccc4)cc3C(=O)N([C@@H](C)CO)C[C@@H]2C)cc1`, the cytotoxicity call is “inactive”.

As for `C[C@@H](O)Cn1cnc2c1c(=O)n(C)c(=O)n2C`, the cytotoxicity call is “inactive”.

For `C[C@@H]1CCCCO[C@@H](CN(C)Cc2ccncc2)[C@H](C)CN([C@@H](C)CO)C(=O)c2cc(NC(=O)CCC(F)(F)F)ccc2O1`, the cytotoxicity call is “inactive”.

Take `Cc1ccc(S(=O)(=O)Nc2ccc3c(c2)C(=O)N([C@@H](C)CO)C[C@H](C)[C@@H](CN(C)Cc2ccc(C(F)(F)F)cc2)OCCCC[C@H](C)O3)cc1`: the cytotoxicity call was “active”.

For the compound `O=C(Nc1cc(C(F)(F)F)cc(C(F)(F)F)c1)Nc1c(Br)cc(Br)cc1-c1nn[nH]n1`, the cytotoxicity call is “inactive”.

As for `C[C@@H]1CN([C@H](C)CO)C(=O)Cc2cc(NC(=O)Nc3ccccc3)ccc2O[C@H]1CN(C)Cc1ccc(Oc2ccccc2)cc1`, the cytotoxicity call is “inactive”.

As to `COc1cnc(SC)n(C)c1=O`, the cytotoxicity call was “inactive”.

As for `C[C@H](CO)N1C[C@H](C)[C@H](CN(C)Cc2ccc(C(=O)Nc3ccccc3N)cc2)OCc2cn(nn2)CCCC1=O`, the cytotoxicity call is “inactive”.

As for `COc1ccc(S(=O)(=O)Nc2ccc3c(c2)CC(=O)N([C@@H](C)CO)C[C@@H](C)[C@H](CN(C)C(=O)NC(C)C)O3)cc1`, the cytotoxicity call was “inactive”.

Regarding `C[C@@H]1CCCCO[C@@H](CN(C)C(=O)Nc2ccc(C(F)(F)F)cc2)[C@H](C)CN([C@H](C)CO)C(=O)c2cc(NS(=O)(=O)c3ccc(Cl)cc3)ccc2O1`, the cytotoxicity call is “active”.

On to `CC1(C)CC(=O)c2c(C(F)(F)F)nn(-c3ccc(C(N)=O)c(O[C@H]4CC[C@H](N)CC4)c3)c2C1`, for which the cytotoxicity call was “inactive”.

`C[C@H](CO)N1C[C@H](C)[C@H](CN(C)S(=O)(=O)c2cn(C)cn2)Oc2ccc(NC(=O)Cc3ccccc3)cc2C1=O`: the cytotoxicity call is “inactive”.

Turning to `N[C@@H]1CCCN(c2c(Br)cnc3[nH]cc(NC(=O)C4CC4)c23)C1`, the cytotoxicity call was “active”.

For `C[C@@H]1CCCCO[C@H](CN(C)Cc2ccc3c(c2)OCO3)[C@H](C)CN([C@@H](C)CO)C(=O)c2cc(NC(=O)Nc3ccc(C(F)(F)F)cc3)ccc2O1`, the cytotoxicity call was “active”.

For `C[C@H](CO)N1C[C@H](C)[C@H](CN(C)Cc2ccc(Cl)c(Cl)c2)Oc2ccc(NC(=O)Cc3ccccc3)cc2CC1=O`, the cytotoxicity call was “inactive”.

Regarding `COc1ccc(S(=O)(=O)N(C)C[C@H]2Oc3ncc(C#CC4(O)CCCC4)cc3C(=O)N([C@@H](C)CO)C[C@@H]2C)cc1`, the cytotoxicity call was “inactive”.

As for `Cn1cnc(CCNC(=O)C[C@@H]2CC[C@@H]3[C@H](COC[C@@H](O)CN3C(=O)C3CC3)O2)c1`, the cytotoxicity call was “inactive”.

With `C[C@H](CO)N1C[C@H](C)[C@H](CN(C)Cc2cccc(C(F)(F)F)c2)Oc2ncc(/C=C/c3ccccc3)cc2C1=O`, the cytotoxicity call was “active”.

Consider `C=C(O)C(=O)O`, for which the cytotoxicity call is “inactive”.

Take `CN1CCN(C(=O)C[C@H]2CC[C@@H]3[C@H](COC[C@@H](O)CN3C(=O)Nc3ccc4c(c3)OCO4)O2)CC1`: the cytotoxicity call is “inactive”.

On to `C[C@@H]1CN([C@@H](C)CO)C(=O)c2ccccc2-c2ccccc2CO[C@H]1CN(C)C(=O)N[C@H](C)c1ccccc1`, for which the cytotoxicity call is “inactive”.

For `COc1ccccc1C#Cc1ccc2c(c1)O[C@@H](CN(C)Cc1cncnc1)[C@@H](C)CN([C@@H](C)CO)S2(=O)=O`, the cytotoxicity call is “inactive”.

In the case of `COc1ccc(NC(=O)Nc2ccc3c(c2)C(=O)N([C@@H](C)CO)C[C@H](C)[C@@H](CN(C)S(=O)(=O)c2c(C)noc2C)OCCCC[C@@H](C)O3)cc1`, the cytotoxicity call was “inactive”.

As to `C[C@@H]1CN([C@@H](C)CO)C(=O)c2cccc(NS(=O)(=O)c3cn(C)cn3)c2O[C@H]1CN(C)S(=O)(=O)c1ccc(Cl)cc1`, the cytotoxicity call is “inactive”.
